Inconclusive results are not listed. The source made the active and inactive calls. The calls were made as follows: active = hit-call score of the fitted dose curve at least 0.9, where 1 is the maximum; inconclusive = response in the unintended direction; inactive = score below 0.9.
test: ATG_M_32_TRANS: Attagene TRANS-FACTORIAL HepG2 Assay for M32 Transcription Factor (Internal Marker) (AID 2282984); conditions: HepG2 Attagene TRANS M32 internal marker reporter
Experimental: ATG_TRANS is a cell-based, multiplexed-readout assay that uses HepG2, a human liver cell line, with measurements taken at 24 hours after chemical dosing in a 24-well plate.ATG_M_32_TRANS is one of 30 assay component(s) measured or calculated from the ATG_TRANS assay. It is designed to make measurements of mRNA induction, a form of inducible reporter, as detected with fluorescence intensity signals by Reverse transcription polymerase chain reaction (RT-PCR) and Capillary electrophoresis technology.Data from the assay component ATG_M_32_TRANS was analyzed into 1 assay endpoint. This assay endpoint, ATG_M_32_TRANS, was analyzed in the positive analysis fitting direction relative to DMSO as the negative control and baseline of activity. Using a type of inducible reporter, measures of mRNA for gain-of-signal activity can be used to understand the background control at the transcription factor-level as they relate to the gene . Furthermore, this assay endpoint can be referred to as a secondary readout, because this assay has produced multiple assay endpoints where this one serves a background control function. To generalize the intended target to other relatable targets, this assay endpoint is annotated to the background measurement intended target family, where the subfamily is internal marker.
Human liver HepG2 cells are transiently transfected with multiple reporter transcription units (MRTUs) in 6-well plates using FuGene 6 reagent (Roche; 3 ml FuGene/1 mg DNA). The MRTU constructs are regulated by a cis-regulating element (promoter). […] A major difference between the CIS and TRANS system is that in CIS activities of endogenous TFs are measured, whereas the TRANS assay evaluates changes in activities of exogenous, chimeric NR-Gal4 proteins. […] At the end of 24 hour incubation, total RNA was isolated using TriZol reagent (Invitrogen). The isolated RNA is then reverse-transcribed using oligo(dT) primer and Mo-MLV reverse transcriptase (Invitrogen) with DNAse I (Ambion) treatment for 30 min. The one-tenth of the produced cDNA was amplified by PCR using Taq DNA polymerase (Invitrogen) and two reporter sequence-specific primers. The PCR products were fluorescently labeled by primer extension with 6-arboxyfluorescein (6-FAM) 5'-labeled reporter sequence-specific primer (2 min at 95 C, 20 s at 68 C and 10 min at 72 C) and these products were digested with 5U of HpaI (New England Biolabs) for 2h at 37 C. The fragments were purified using Qiaquick PCR columns (Qiagen), analyzed on an ABI 3130xL genetic analyzer (Applied Biosystems) with peak positions identified by using a set of X-rhodamine (ROX)-labeled MapMarker1000 molecular weight standards (BioVentures). The raw capillary electrophoresis data was processed using Attagraph software (Attagene).

Question: With CC(C)(C)C(=O)CC(=O)C(F)(F)C(F)(F)C(F)(F)F as the compound, how does the outcome read?
Answer: inactive

Question: Which outcome does the source give for CCC(=O)OCCc1ccccc1 here?
Answer: inactive

Question: Which outcome does the source give for C=C(C)C(=O)OCC(F)(F)C(F)(F)C(F)(F)F here?
Answer: inactive

Question: Which outcome does the source give for O=C(O)C(F)(F)C(F)(F)C(F)(F)C(F)(F)F here?
Answer: inactive

Question: Which outcome does the source give for O=C(OCCOCCOCCOC(=O)c1ccccc1)c1ccccc1 here?
Answer: inactive

Question: For O=C(CC(=O)C(F)(F)C(F)(F)F)C(F)(F)F, which outcome is on record?
Answer: inactive

Question: With O[Si](c1ccccc1)(c1ccccc1)c1ccccc1 as the compound, how does the outcome read?
Answer: inactive

Question: For CC/C=C\CCOC(=O)c1ccccc1, which outcome is on record?
Answer: inactive

Question: For FC(F)(F)C(F)(F)CNCC(F)(F)C(F)(F)F, which outcome is on record?
Answer: inactive

Question: For CN(C)Cc1ccccc1O, which outcome is on record?
Answer: inactive

Question: Which outcome does the source give for FC(F)(F)C(F)(F)C(F)(F)C(F)(F)C(F)(F)C(F)(F)C(F)(F)I here?
Answer: inactive

Question: Which outcome does the source give for O=P(O)(O)OCCC(F)(F)C(F)(F)C(F)(F)C(F)(F)C(F)(F)C(F)(F)F here?
Answer: inactive

Question: For C1COCCN1, which outcome is on record?
Answer: inactive

Question: With [Co] as the compound, how does the outcome read?
Answer: inactive

Question: For CO[Si](OC)(c1ccccc1)c1ccccc1, which outcome is on record?
Answer: inactive

Question: Which outcome does the source give for FC(F)(F)C(F)(F)C(F)(F)C(F)(F)C(F)(F)C(F)(F)CCS here?
Answer: inactive

Question: With CCN(Cc1cccc(S(=O)(=O)O)c1)c1ccc(C(=C2C=CC(=[N+](CC)Cc3cccc(S(=O)(=O)O)c3)C=C2)c2ccc(O)cc2S(=O)(=O)[O-])cc1 as the compound, how does the outcome read?
Answer: inactive

Question: With C#C[C@]1(O)CC[C@H]2[C@@H]3CCc4cc(OC)ccc4[C@H]3CC[C@@]21C as the compound, how does the outcome read?
Answer: inactive

Question: For OC[C@@H](O)[C@@H](O)[C@H](O)[C@@H](O)CO, which outcome is on record?
Answer: inactive

Question: For c1ccc(B(c2ccccc2)c2ccccc2)cc1, which outcome is on record?
Answer: inactive

Question: For CC(Cc1ccc(O)c(O)c1)C(C)Cc1ccc(O)c(O)c1 (stereo not given), which outcome is on record?
Answer: inactive

Question: Which outcome does the source give for O=C(Cl)C(F)(F)C(F)(F)C(F)(F)C(F)(F)C(F)(F)C(F)(F)C(F)(F)C(F)(F)F here?
Answer: inactive

Question: For CC/C=C\CCOC(C)=O, which outcome is on record?
Answer: inactive

Question: For FC(F)(F)C(F)(F)C(F)(F)C(F)(F)C(F)(F)C(F)(F)C(F)(F)C(F)(F)CCS, which outcome is on record?
Answer: inactive

Question: With CS(C)(=O)=O as the compound, how does the outcome read?
Answer: inactive

Question: For FC(F)(Br)C(F)(F)C(F)(F)C(F)(F)C(F)(F)C(F)(F)Br, which outcome is on record?
Answer: inactive

Question: Which outcome does the source give for Nc1ccc(Oc2cccc(Oc3ccc(N)cc3)c2)cc1 here?
Answer: inactive

Question: With O=C(O)C(F)(F)C(F)(F)C(F)(F)F as the compound, how does the outcome read?
Answer: inactive

Question: With O=C(O)C(F)(F)C(F)(F)OC(F)(F)F as the compound, how does the outcome read?
Answer: inactive

Question: With CCCCC(CC)COP(=O)(O)OCC(CC)CCCC (stereo not given) as the compound, how does the outcome read?
Answer: inactive

Question: With FC(F)(F)C(F)(F)C(F)(F)C(F)(F)C(F)(F)C(F)(F)C(F)(F)Br as the compound, how does the outcome read?
Answer: inactive

Question: With OCC(F)(F)C(F)(F)C(F)(F)C(F)F as the compound, how does the outcome read?
Answer: inactive

Question: Which outcome does the source give for FC1CC(F)(F)C(F)(F)C1(F)F (stereo not given) here?
Answer: inactive

Question: Which outcome does the source give for Nc1ccc([N+](=O)[O-])cc1O here?
Answer: inactive

Question: With CCCCOCCOCCOC(=O)CCCCC(=O)OCCOCCOCCCC as the compound, how does the outcome read?
Answer: inactive

Question: With CCCCNc1ccccc1 as the compound, how does the outcome read?
Answer: inactive

Question: Which outcome does the source give for O=S(=O)(O)C(F)(F)C(F)(F)C(F)(F)C(F)(F)C(F)(F)C(F)(F)C(F)(F)F here?
Answer: inactive

Question: For CCN(CC)c1ccc2c(C)cc(=O)oc2c1, which outcome is on record?
Answer: inactive

Question: Which outcome does the source give for O=S(=O)(OCCOC(F)(F)F)C(F)(F)F here?
Answer: inactive

Question: For O=C(O)C(F)(F)C(F)(F)C(F)(F)C(F)(F)C(F)(F)C(F)(F)C(F)(F)C(F)(F)C(F)(F)C(F)(F)C(F)(F)C(F)(F)C(F)(F)F, which outcome is on record?
Answer: inactive

Reference: PubChem BioAssay (EPA / NIEHS)
